SMN2 splice enh: qHTS Assay for Enhancers of SMN2 Splice Variant Expression. HEK293 SMN2-luciferase splicing reporter, luminescence, 30-36 h. Potency, µM (doses to about 46.1 µM), without a hit: at the top dose activity change, positive = activation, actives largely listed as activators. 210,000 compounds, 2.8% hits; further: % of control where 0% means no effect; nearly all actives have a fitted effect of over 55% in size
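HEK293 cells carry an SMN2 […]–luciferase reporter in which exon 7 inclusion puts luciferase in frame. Cells were plated 10-12 h before compound addition, then incubated 30-36 h at 37C. ONE-Glo luminescence was read; sodium butyrate at 4.5 mM final served as control.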
NPC1 promoter act: qHTS Assay for NPC1 Promoter Activators; AID 485313, 2010; 320,000 compounds, 2.4% hits; Potency, µM (titrated, usually from 9.22 µM), for the others: at the top dose activation, actives largely listed as activators; Huh7 NPC1 promoter luciferase reporter, 24 h; further: % of control where 0% means no effect; nearly all actives have a fitted effect of over 60% in size
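Stable NPC1-promoter luciferase Huh7 line; cpd (DMSO) 24 h, 37 °C, 5% CO2; Amplite luciferase reagent 10 min RT; luminescence readout. qHTS format.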
Rab9 promoter act: qHTS Assay for Rab9 Promoter Activators; Huh7 Rab9 promoter-luciferase reporter, luminescence, 24 h; Potency, µM (highest dose often 9.22 µM), for the others: at the highest dose activation, negative = inhibition, hits mostly activators; 320,000 compounds, 2.8% hits; AID 485297, 2010; further: % of control where 0% means no effect; nearly all actives have a fitted effect of over 60% in size
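Using Huh7 cells stably transfected with Rab9 promoter–luciferase, compounds were incubated 24 h at 37 °C, 5% CO2; luciferase luminescence was read 10 min after reagent addition.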
ELG1 genotoxic: qHTS screen for small molecules that induce genotoxicity in human embryonic kidney (HEK293T) cells expressing luciferase-tagged ELG1 | HEK293T ELG1-luciferase reporter, luminescence, 16 h | Potency, µM (doses to about 46 µM), for the others: at the top dose activity change, positive = activation, hits mostly activators | 330,000 compounds, 1.3% hits | AID 504466, 2011; further: % of control where 0% means no effect; nearly all actives have a fitted effect of over 60% in size
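ELG1-luciferase HEK293T cells, 2,000/well; compound pinned in; 16 hr, 37 °C, 5% CO2; ONE-Glo, 30 min RT; luminescence on CCD imager.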
ELG1 repair inh: qHTS screen for small molecules that inhibit ELG1-dependent DNA repair in human embryonic kidney (HEK293T) cells expressing luciferase-tagged ELG1; HEK293T ELG1-luciferase reporter, luminescence, 16 h; DNA damage induced by 5-fluorouridine; Potency, µM (titrated, usually from 46.1 µM), for inactives: at the top dose activity change, negative = inhibition, actives largely listed as inhibitors; 330,000 compounds, 2.3% hits; AID 504467, 2011; further: on the % scale 0 is the no-effect control and ±100 the full control effect; nearly all actives have a fitted effect of over 55% in size
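Cells (2,000 per well) received 5-fluorouridine plus test compound or DMSO and were incubated 16 hr at 37 °C, 5% CO2. Luciferase activity was read by luminescence 30 min after ONE-Glo addition; signal suppression marked inhibition of damage-induced ELG1 function.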
FLuc modulator: qHTS profiling assay for firefly luciferase inhibitor/activator using purifed enzyme and Km concentrations of substrates (counterscreen for miR-21 project) | Luciferin 4-monooxygenase (Photinus pyralis), P08659 | purified FLuc, Km substrates, luminescence inhibition | Potency, µM (top dose mostly 57.5 µM), inactives show at the highest dose activity change, negative = inhibition, actives largely listed as inhibitors | 360,000 compounds, 6.9% hits | AID 588342, 2011;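 further: plate controls were vehicle for no effect and reference inhibitor for full effect; nearly all actives have a fitted effect of over 55% in size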
Target sequence (P08659 whole entry, looked up): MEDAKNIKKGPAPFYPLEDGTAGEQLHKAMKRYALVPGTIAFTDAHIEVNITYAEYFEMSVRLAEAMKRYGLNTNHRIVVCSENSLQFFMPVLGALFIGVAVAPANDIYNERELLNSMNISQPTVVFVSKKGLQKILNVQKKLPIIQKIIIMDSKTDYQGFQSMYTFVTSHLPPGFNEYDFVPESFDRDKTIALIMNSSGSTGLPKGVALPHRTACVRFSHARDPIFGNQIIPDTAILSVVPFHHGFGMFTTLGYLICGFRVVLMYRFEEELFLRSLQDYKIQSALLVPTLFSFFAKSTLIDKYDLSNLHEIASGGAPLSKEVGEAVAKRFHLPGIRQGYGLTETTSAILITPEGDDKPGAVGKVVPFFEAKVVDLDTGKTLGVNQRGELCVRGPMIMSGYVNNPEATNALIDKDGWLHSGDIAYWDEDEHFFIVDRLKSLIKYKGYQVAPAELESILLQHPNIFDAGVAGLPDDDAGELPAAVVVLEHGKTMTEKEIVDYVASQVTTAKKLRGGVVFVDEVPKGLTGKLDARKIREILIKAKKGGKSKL
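Purified P. pyralis luciferase, 10 nM final, with Km-level 10 uM D-luciferin and 10 uM ATP in 50 mM Tris acetate pH 7.5, 10 mM Mg acetate, 0.01% Tween-20, 0.05% BSA; 6-point qHTS titration about 60 µM downward; luminescence read.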
Active calls of the source: *; ? = inconclusive; · = not tested or not shown; [ ] = dose if it differs, or a comment. Sampled rows, rich in hits. Any-hit rate of the full collection: about 9.4%. The call rests on the fitted dose curve; in most records, active means well fitted curve in the direction sought with a large enough effect; inconclusive means small, poorly fitted or top-dose-only effect, or another doubt; inactive means no such curve, though single readings can be large; an effect the other way counts as inactive or inconclusive. Potency means the concentration at half of the fitted maximal effect.

SMILES	SMN2 splice enh	NPC1 promoter act	Rab9 promoter act	ELG1 genotoxic	ELG1 repair inh	FLuc modulator
Cn1c(CCc2nc3ccccc3[nH]2)nnc1SCC#N	·	-9.7%	7.5%	-8.6%	20.6µM*	-0.9%
COc1ccc2[nH]c(=O)c(CN(Cc3ccc4c(c3)OCO4)C(C)=O)cc2c1	-7.5%	-6.7%	-6.7%	0.1%	-16.6%	-0.7%
O=C(Nc1ccccc1C(=O)N/N=C/c1ccc(F)cc1)c1ccccc1Br	-4.6%	6.8%	7.3%	-0.8%	-12.3%	6.01µM*
O=C(N[C@@H]1C/C=C\C[C@H](CC(=O)N(CCO)Cc2ccccc2)C(=O)NC[C@@H](c2ccccc2)OC1=O)OCC1c2ccccc2-c2ccccc21	·	·	·	-2.3%	?	·
COc1ccc([C@]23Cc4ccccc4C(O2)c2c(cc(C)n(Cc4ccccc4)c2=O)O3)cc1	·	4.3%[1.84 µM]	-4.5%[1.84 µM]	·	·	3.3%[11.5 µM]
Cc1cc(C)c(C#N)c(N2CCN(Cc3ccc4c(c3)OCO4)CC2)n1	-1.9%	-1.2%	-2.1%	-1.0%	?	3.7%
CSc1ncccc1C(=O)OCc1ccccc1	0.7%	19.9%	?	?	?	19µM*
COc1ccc(Cl)cc1NC(=O)C1CCN(S(=O)(=O)c2ccc3c(c2)CCCN3C(=O)C2CCC2)CC1	·	·	·	·	·	1.7%
COc1ccc2c(c1)[nH]c1c(N3CCN(Cc4ccc5c(c4)OCO5)CC3)ncnc12	-69.3%	-29.2%	-27.7%	-18.8%	20.6µM*	-18.7%
COC(=O)CC(=O)CSc1nc2cc(C(=O)NCC(C)C)ccc2c(=O)n1CCc1ccccc1	·	·	·	·	·	-2.7%
CCc1nc(-c2cc3ccc(C)cc3[nH]c2=O)no1	?	24.9%	?	?	?	15.1µM*
COc1ccc(S(=O)(=O)N(CC(=O)N2CCN(c3ccccc3OC)CC2)c2ccccc2)cc1	-44.6%	6.5%	1.6%	-21.0%	20.6µM*	-4.8%
COc1ccc(-n2nc(C(=O)NCC(=O)N3CCN(c4ccccc4OC)CC3)c3ccccc3c2=O)cc1OC	·	14.3%	17.1%	-5.2%	16.4µM*	3.79µM*
Cc1cn2c(N)c(C=C3C=C(Cl)C(=O)C(Cl)=C3)c(=O)nc2s1	-11.7%	-2.0%	-3.8%	0.2%	?	16.9µM*
CN(C)c1cc(N/N=C\c2ccccc2)nc(N(C)C)n1	·	10.5%	-10.0%	-8.0%	-15.3%	?
O=C(Nc1ccc(Cl)cc1)/C(=C/c1cccc(O)c1)c1nc2ccccc2s1	-105.3%	-9.4%	-14.8%	-16.6%	25.9µM*	?
CC1(C)CC(=NNC(=O)c2n[nH]c3c2CCC3)CC(C)(C)N1	·	0.9%	-6.0%	-0.4%	7.3%	7.8%
CC1=CS/C(=C(/C#N)C(=O)N2CCCCC2)N1c1ccccc1	15.4%	1.1%	-6.6%	-4.3%	1.7%	1.5%
NC(N)=N/N=C(\c1ccc(Cl)cc1)C1CC1	-10.2%[9.22 µM]	·	·	·	·	·
Cc1cc(C)cc(NC(=O)N2CCC3(CC2)Oc2ccccc2C(=O)N3Cc2ccccc2F)c1	-11.0%	·	·	·	·	-11.3%
COc1cc(-c2c(C#N)c(N)nc(SCc3ccncc3)c2C#N)cc(OC)c1OC	-15.4%	0.3%	-7.1%	-5.6%	11.2µM*	0.0%
Cc1ccc(CN2CCCn3nc(C(=O)NCc4ccc(OC(C)C)cc4)cc3C2=O)cc1	·	·	·	·	·	-15.4%
CCCOc1ccc(C2C(=O)N(C3CCCCCC3)CC(=O)N2C(C)C)cc1OC (stereo not drawn)	·	·	·	·	·	-1.4%
CC(=O)n1cc(/C=N/NC(=O)c2ccccc2Cl)c2ccccc21	·	11.1%	9.9%	8.3%	?	19µM*
Cc1cccc(C)c1NC(=O)Cn1nnc(C(=O)Nc2c(C)cccc2C)c1N	-9.8%	·	·	·	·	-8.8%
SMILES	SMN2 splice enh	NPC1 promoter act	Rab9 promoter act	ELG1 genotoxic	ELG1 repair inh	FLuc modulator
COc1cccc(C(=O)N/N=c2/oc3ccccc3cc2C(N)=O)c1	·	-5.1%	0.8%	-5.7%	-18.6%	-0.4%
COc1cccc(CNn2c(-c3cccc(C)c3)nc3ccccc3c2=O)c1O	-16.1%	-4.1%	-1.1%	-6.8%	16.4µM*	1.7%
CCSc1nnc(Nc2ccc(C)cc2)s1	?	3.55µM*	2.82µM*	?	?	9.53µM*
CC(C)c1nn2c(=O)cc(COC(=O)c3cccc(NC(=O)c4ccccc4F)c3)nc2s1	·	·	·	·	·	-9.9%
Cc1nc(Cl)sc1C(=O)Nc1ccc(C(C)(C)C)cc1	·	24.6%	-0.5%	?	?	10.7µM*
O=C(Nc1cccc(-c2nc3ccccc3s2)c1)c1cc(-n2cnnc2)ccc1Cl	·	28.2%	20.2%	0.4%	?	6.75µM*
Cc1ccc(-c2nn(-c3ccc(F)cc3F)c3c2cnc2c(F)cccc23)cc1	·	·	·	·	·	-8.3%
COc1cc(/C=N/Nc2ccc(Cl)c(C(=O)O)c2)ccc1OC(=O)c1ccco1	3.3%	?	26.1%	-20.4%	17.4%	?
Cc1cc(N/N=C/c2cccc(Cl)c2)nc(NCc2ccccc2)n1	-16.8%	-1.9%	-0.6%	-1.0%	17.0%	?
Cc1nc2ccc(-c3nc4ccc(N)cc4[nH]3)cc2[nH]1	·	?	?	-2.9%	?	4.78µM*
Cc1ccc(CN2C(=O)c3oc4ccc(C)cc4c(=O)c3C2c2ccc(O)cc2)cc1 (stereo not drawn)	18.4%	·	·	·	·	1.5%
COC(=O)c1cccc(NC(=S)Nc2ccc(Cl)c(Cl)c2)c1	·	5.9%	11.4%	-8.7%	-8.7%	-14.7%
COc1cc(CC(=O)Nc2nc(C)cs2)cc(OC)c1OC	-26.1%	-5.1%	-1.5%	-1.5%	14.6µM*	-1.2%
CCOC(=O)c1c(NC(=O)c2ccc(S(=O)(=O)N(C)C3CCCCC3)cc2)sc2c1CCN(C(C)C)C2	·	·	·	·	·	-1.1%
Fc1ccc(-c2nnn(Cc3ccc(F)cc3Cl)n2)cc1	·	21.9%	20.9%	12.7%	?	?
CC(=O)Nc1ccc(NC(=O)CSc2nnc(NC(=O)c3cccc(F)c3)s2)cc1	·	?	3.16µM*	?	?	0.675µM*
CC(C)c1c(C(=O)N/N=C/c2ccsc2)nnn1-c1nonc1N	·	-7.5%	-0.7%	3.9%	26.5%	21.3µM*
CCOc1ccccc1N1CCN(S(=O)(=O)c2ccc(C3CCCCC3)cc2)CC1	-14.8%	·	·	·	·	4.4%
O=C(Cn1c(=O)n(Cc2nc(-c3ccccc3)no2)c(=O)c2cc3c(cc21)OCO3)Nc1ccc(Cl)cc1	·	·	·	·	·	4.0%
O=C1CCCC2[C@@H]3CCC[N@+]4([O-])CCC[C@H](CN12)C34 (stereo partly drawn)	8.4%	·	·	·	·	·
O=C(c1cc2cc(F)ccc2[nH]1)N1CCc2ccccc21	·	3.98µM*	3.55µM*	?	?	?
Cc1csc(NC(=O)c2cnc3ccccc3n2)n1	·	?	?	?	?	2.39µM*
O=C(O)c1cccc(N/N=C/c2cccc3ccccc23)c1	·	0.1µM*	?	?	?	0.0757µM*

Compound activity as filed in PubChem BioAssay.
